# Cycloheximide cs = affects cycloheximide protein synthesis inhibition readout, counter-screen; cell reporter, cycloheximide protein synthesis inhibition counterscreen; max response, %; 300,000 compounds, 12% hits; AID 2314; in the data active = max response mostly above about 13%, no sharp cut-off; inactive = mostly below about 14%; also: read at 38.3 µM for the half of the compounds with a filed dose
# RE007 growth inh = less growth of the S. pombe RE007 Vpr strain; Potency, µM (titrated, usually from 92.2 µM), actives largely listed as inhibitors; 360,000 compounds, 0.21% hits; S. pombe RE007 Vpr strain, BacTiter-Glo ATP luminescence, 24 h; active = well fitted falling curve with a large enough effect; inconclusive = small, poorly fitted or top-dose-only effect; inactive = no such curve, though single readings can be large or run the other way; also: nearly all actives have a fitted effect of over 50% in size
#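 Fission yeast strain RE007, carrying one chromosomally integrated HIV-1 vpr copy, was seeded at OD 0.01 in PMG+AL medium with 23 nL pinned compound. After 24 h at 30 °C and 99% humidity, viability was read by BacTiter-Glo luminescence.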
# FBPA Giardia inh = Giardia lamblia aldolase inhibition | purified Giardia FBPA | Potency, µM (doses to about 59.6 µM), hits mostly inhibitors | 290,000 compounds, 0.71% hits; also: nearly all actives have a fitted effect of over 55% in size
# Target sequence (A8B2U2 whole entry, looked up): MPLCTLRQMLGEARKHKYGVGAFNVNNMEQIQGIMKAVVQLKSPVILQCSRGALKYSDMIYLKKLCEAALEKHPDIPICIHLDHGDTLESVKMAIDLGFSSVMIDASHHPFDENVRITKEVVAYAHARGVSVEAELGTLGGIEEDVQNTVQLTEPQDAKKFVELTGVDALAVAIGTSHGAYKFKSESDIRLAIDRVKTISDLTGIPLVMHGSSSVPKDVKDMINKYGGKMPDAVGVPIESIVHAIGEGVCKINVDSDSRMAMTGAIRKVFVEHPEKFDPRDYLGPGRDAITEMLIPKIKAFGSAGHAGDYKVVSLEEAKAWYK
#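 40 nM FBPA preincubated 10 min at RT with compound (up to 57.5 uM final), then substrate plus GAPDH/TPI/NAD/arsenate coupling and diaphorase/resazurin added. Fluorescence read after 20 min at RT, 525/598 nm.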
# Shiga toxin inh = Shiga toxin inhibition; AID 2315; inhibition, % at 38.7 µM; 290,000 compounds, 9.2% hits; Vero cells, Shiga toxin protein synthesis inhibition reporter; in the data active = inhibition mostly above about 28%, no sharp cut-off; inactive = mostly below about 43%
# TbPYK inhibitor = inhibitors of Trypanosoma brucei pyruvate kinase; Q57TT1; TbPYK enzyme, Kinase-Glo Plus ATP luminescence, 45 min; Potency, µM (top dose mostly 76.8 µM), most hits filed as inhibitors; 410,000 compounds, 0.12% hits; also: nearly all actives have a fitted effect of over 50% in size
#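 T. brucei PYK with substrate was exposed to pin-transferred compounds across a concentration series, then started with 130 uM ADP (final). After 45 min at room temperature, Kinase-Glo Plus luminescence was read, normalized and curve-fitted.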
# LmPK inhibitor = LmPK (Leishmania mexicana) enzyme inhibition; Q27686; Potency, µM (doses to about 57.5 µM), hits mostly inhibitors; 290,000 compounds, 0.37% hits; purified LmPK, Kinase-Glo ATP luminescence, 1 h
#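 qHTS format; LmPK 0.1 nM; substrates PEP 0.5 mM and ADP 0.1 mM. One-hour room-temperature incubation, then coupled luciferase luminescence; 0.5 nM enzyme wells mark activation.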
# Hits are given with their value; i = inactive; ? = inconclusive; nt = not tested or not shown; + = active, no number; [ ] = dose if it differs, or a comment. The entries come from a sample that favours hits as a whole. Unless noted, calls follow the shape of the dose curve; as a rule, active = well fitted curve in the direction sought with a large enough effect; inconclusive = small, poorly fitted or top-dose-only effect, or another doubt; inactive = no such curve, though single readings can be large; an effect the other way counts as inactive or inconclusive.
SMILES,Cycloheximide cs,RE007 growth inh,FBPA Giardia inh,Shiga toxin inh,TbPYK inhibitor,LmPK inhibitor
COc1ccc(-c2noc(CN(C)Cc3ccccc3)n2)cc1,11.4,i,i,i,i,i
CCCSc1nnc(NC(=O)c2sc3nc(-c4cccs4)ccc3c2N)s1,28,i,i,i,i,i
COc1ccc2cc(C(=O)N3CCN(C)CC3)[nH]c2c1,33,i,i,86,i,i
Cc1cc(Cl)ccc1NC(=S)NC1CCCC1,12,i,i,32,i,i
COc1cccc(-n2ccn(CC(=O)Nc3ccccc3F)c(=O)c2=O)c1,nt,nt,nt,nt,i,nt
CCOc1cc(/C=N\Nc2ncc(F)c(N3CCOCC3)n2)ccc1Oc1nc(Cl)ncc1F,42,i,i,100,i,i
CCN(Cc1ccccc1)S(=O)(=O)c1cc(C(=O)Nc2cc(Cl)cc(Cl)c2)ccc1F,nt,nt,nt,nt,i,nt
COc1ccc2c(c1)C(=O)[C@@H](OC(=O)N[C@H]1CCCc3ccccc31)[C@H](c1ccc(OC)c(Br)c1)O2,nt,nt,i,nt,nt,nt
Cc1ccc(NC(=S)NC(=O)C2CC2)c(C)c1,34,i,nt,64,i,i
O=C(CCN1CCCC1)c1cccs1,i,i,i,i,i,i
Oc1ccc(Br)cc1-c1cc(-c2ccccc2F)[nH]n1,64,i,i,77,i,i
O=C(Nc1ccc2oc(-c3cccnc3)nc2c1)c1cccnc1,i,i,i,i,i,i
Cc1ccccc1Cn1c(=O)n(CCCCCC(=O)NCc2ccc3c(c2)OCO3)c(=O)c2sccc21,nt,nt,nt,nt,i,nt
COc1ccc(OC)c(Cc2nnc(CCC(=O)NCc3ccc(C)s3)o2)c1,i,i,i,i,i,i
Cc1cc(N2CCC(C)CC2)nc2ccc(NC(=O)Cc3c(F)cccc3Cl)cc12,nt,nt,nt,nt,i,nt
O=C(COC(=O)/C=C/c1ccccc1[N+](=O)[O-])Nc1ccc(OCc2ccccc2)cc1,17,i,i,39,i,i
C/C(=N\Nc1ccc(Cl)c(C(=O)O)c1)c1cc2ccccc2o1,80.0,i,i,+,i,i
COc1cccc(-c2noc(-c3ccoc3C)n2)c1,39,i,i,123,i,i
COc1ccc(OC)c(NC(=O)c2cc3c(s2)-c2ccccc2SC3)c1,nt,nt,nt,nt,i,nt
COc1ccc(C2C(=O)N(C3CCCCC3)CC(=O)N2C2CCCC2)cc1 (stereo not given),i,i,nt,i,i,i
Cc1ccc(Nc2nc(C)cs2)cc1,54,i,i,125,i,i
CC(=O)c1cccc(NC(=O)c2ccc3ccccc3c2)c1,27.7,i,i,nt,i,i
COc1ccc(OCCn2cc(C(=O)c3ccco3)c3ccccc32)cc1,nt,nt,nt,nt,i,nt
C/C(CC(=O)Nc1ccc(Br)cc1)=N\NC(=O)Cc1csc(N)n1,29,i,i,i,i,i
Cc1cc2c(OCC(CNC(C)(C)C)OC(=O)c3ccccc3)cccc2[nH]1 (stereo not given),nt,nt,nt,nt,i,nt
SMILES,Cycloheximide cs,RE007 growth inh,FBPA Giardia inh,Shiga toxin inh,TbPYK inhibitor,LmPK inhibitor
C=CCC(C)(O)c1cccs1 (stereo not given),nt,nt,i,nt,nt,nt
CC(C)Sc1ncc(Cl)c(C(=O)N(Cc2ccc(N(C)C)cc2)C2CCS(=O)(=O)C2)n1 (stereo not given),nt,nt,nt,nt,i,nt
Cc1cccc(N2CCN(S(=O)(=O)c3ccc4oc(=O)c5ncn(C)c5c4c3)CC2C)c1 (stereo not given),nt,nt,nt,nt,i,nt
CN(C)CCCN(C(=O)c1cc2ccccc2oc1=O)c1nc2ccc(F)cc2s1,12.5,i,i,i,i,i
CCN1CCN(c2cc(C)c3cc(NC(=S)N4CCCCC4)ccc3n2)CC1,21.1,i,i,i,i,i
CCOc1ccc(NC(=O)CCSc2ccc3ccccc3n2)cc1,15,i,i,i,i,i
O=C(Nc1cccc2cccnc12)c1cccc([N+](=O)[O-])c1,35.2,i,i,69.0,i,i
CC(=O)N1CCC2(CC1)CN(C(=O)Nc1cccc(C#N)c1)C2,nt,nt,i,nt,i,nt
CCOC(=O)c1cnc(SCc2nc(N)nc(Nc3ccc(C)cc3)n2)nc1N,13,i,i,i,i,i
Brc1c(CSc2nc3ccccc3o2)nc2ncccn12,40,i,i,i,i,i
CCOc1ccc(NC(=O)CN2CCN(CC(=O)Nc3ccc(F)cc3)CC2)cc1,i,i,i,i,i,i
CCN1C(=O)[C@H]2[C@H]3[C@H](O)[C@H](O)C/C(=N/OC/C=C(\C)CCC=C(C)C)[C@@H]3CC[C@@H]2C1=O,nt,nt,i[12.9 µM],nt,nt,nt
CC(=O)c1c(C)[nH]c(C(=O)OCc2cccc(Cl)c2)c1C,36,i,i,82,i,i
COc1ccc(NC(=O)c2cccc(N3CCCS3(=O)=O)c2)cc1,nt,nt,nt,nt,i,nt
